The values below come from PubChem BioAssay (NCI).

The panel holds about 83,000 compounds, 20% with a hit somewhere; the sample as a whole holds those more often.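 Interpretation: 100, growth as untreated; towards 0, rising growth inhibition; 0, no net growth; 0 to -100, cell death. Compounds scoring below 10 were considered active.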 Values without a mark were called inactive. The source made the active and inactive calls.

Some test systems named below: SK-MEL-2 melanoma; EKVX NSCLC; SN12C renal; UO-31 renal; TK-10 renal; ACHN renal; CAKI-1 renal; A498 renal; CCRF-CEM leukemia; MOLT-4 leukemia; SR leukemia; RPMI-8226 leukemia; OVCAR-8 ovarian; OVCAR-4 ovarian; SK-OV-3 ovarian; IGROV1 ovarian; OVCAR-3 ovarian; HS 578T breast; NCI/ADR-RES ovarian; OVCAR-5 ovarian.
Experiment in all cases: NCI-60 one-dose screen, 48 h (100 = growth as untreated, 0 = no growth, -100 = all killed)
Conditions in all cases: 10 µM unless noted

For `CCCCCCCCCCCCCCCCCCNC(=O)[C@H]1CSC(c2ccc(F)c(OC)c2)N1` (some centres not stated), the growth in the experiment with SK-MEL-2 melanoma is -94.1% (active); in the experiment with EKVX NSCLC it was -57.5% (active); in the experiment with SN12C renal, -79.2% (active); in the experiment with UO-31 renal it was 45.5%; in the experiment on TK-10 renal, 6.86% (active); in the experiment with ACHN renal it was 30.3%. For the same compound, the growth in the experiment with CAKI-1 renal was -76.8% (active); in the experiment with A498 renal it was 6.25% (active); in the experiment with CCRF-CEM leukemia, -36.8% (active); with MOLT-4 leukemia it was -14.9% (active); in the experiment with SR leukemia it was -42.1% (active); in the experiment with RPMI-8226 leukemia it was -49.3% (active). Moreover, the growth in the experiment on OVCAR-8 ovarian was -28.2% (active); in the experiment with OVCAR-4 ovarian, -3.83% (active); with SK-OV-3 ovarian, 10.5%; in the experiment with IGROV1 ovarian it was -6.12% (active); with OVCAR-3 ovarian it was -85.6% (active); in the experiment with HS 578T breast, -30.7% (active). The growth in the experiment on NCI/ADR-RES ovarian was -42.6% (active).
Regarding `CCn1cc2c(cc1=O)-c1nc3ccccc3c3ccnc(c13)C2=O`, the growth in the experiment with SK-MEL-2 melanoma was 62.3%; in the experiment with EKVX NSCLC, 87.8%; with SN12C renal it was 16.5%; with UO-31 renal it was 42.5%; in the experiment with TK-10 renal it was 86.1%; with ACHN renal, 10.1%. For the same compound, the growth with CAKI-1 renal is 60%; in the experiment with A498 renal, 81.7%; with CCRF-CEM leukemia, 104%; in the experiment with MOLT-4 leukemia, 80.6%; in the experiment with SR leukemia, 15.1%; in the experiment with RPMI-8226 leukemia it was 80.1%. Besides, the growth in the experiment on OVCAR-8 ovarian is 55.2%; in the experiment on OVCAR-5 ovarian, 105%; with OVCAR-4 ovarian it was 80.7%; in the experiment on SK-OV-3 ovarian, 45.8%; in the experiment with IGROV1 ovarian it was 70.2%; in the experiment on HS 578T breast, 94.4%. Also, the growth in the experiment with NCI/ADR-RES ovarian was 71.8%.
Turning to `CCOC(=O)c1c2c(n3ccc(NC(=O)CCN(CC)CC)cc13)C(=O)c1ncccc1C2=O`, the growth in the experiment on SK-MEL-2 melanoma was 29.3%; in the experiment with EKVX NSCLC, 71.3%; in the experiment on SN12C renal it was 27.6%; in the experiment with UO-31 renal, 28.8%; in the experiment with TK-10 renal, 36.5%; in the experiment on ACHN renal it was 16.1%. Moreover, the growth in the experiment with CAKI-1 renal was 23%; in the experiment on A498 renal, 46.9%; with CCRF-CEM leukemia, 52.9%; in the experiment with MOLT-4 leukemia it was 29.3%; in the experiment on SR leukemia, -2.86% (active); in the experiment on RPMI-8226 leukemia, 51.2%. The growth was 57.4% in the experiment with OVCAR-8 ovarian; 90.5% in the experiment on OVCAR-5 ovarian; 63.8% with OVCAR-4 ovarian; 47.3% in the experiment on IGROV1 ovarian; 74.7% with OVCAR-3 ovarian; 60.8% in the experiment with HS 578T breast. In the experiment on NCI/ADR-RES ovarian, the growth was 60.2%.
For the compound `CS(=O)(CCCCN=C=S)=NC(=O)c1c(F)c(F)c(F)c(F)c1F` (configuration not stated), the growth with SK-MEL-2 melanoma was 88.3%; in the experiment with EKVX NSCLC it was 99%; with SN12C renal it was 90.9%; in the experiment on UO-31 renal, 90%; with TK-10 renal, 76.9%; with ACHN renal, 49.6%. The growth in the experiment with CAKI-1 renal was 96.3%; with A498 renal, 88.8%; with CCRF-CEM leukemia, 73.5%; with MOLT-4 leukemia it was 82.5%; with SR leukemia, 23.1%; in the experiment with RPMI-8226 leukemia it was -3.75% (active). In addition, the growth with OVCAR-8 ovarian is 97.3%; with OVCAR-5 ovarian, 100%; in the experiment with OVCAR-4 ovarian, 112%; in the experiment on SK-OV-3 ovarian, 97.3%; in the experiment with IGROV1 ovarian it was 106%; in the experiment with HS 578T breast it was 88.7%. For the same compound, the growth with NCI/ADR-RES ovarian is 103%.
As for `O=C(CN1CCN(c2cc3c(cc2F)c(=O)c(C(=O)O)cn3C2CC2)CC1)Nc1nc(-c2ccccc2)cs1`, the growth with SK-MEL-2 melanoma is 94.6%; in the experiment on EKVX NSCLC it was 91.4%; with SN12C renal, 71.2%; in the experiment on UO-31 renal, 81.7%; in the experiment with TK-10 renal it was 82.9%; in the experiment with ACHN renal it was 89.5%. The growth was 93.8% in the experiment with CAKI-1 renal; 65.2% in the experiment with A498 renal; 79.1% with CCRF-CEM leukemia; 89% with MOLT-4 leukemia; 90.5% in the experiment on SR leukemia; 66.3% in the experiment on RPMI-8226 leukemia. Moreover, the growth with OVCAR-8 ovarian is 52.1%; with OVCAR-5 ovarian, 97.7%; in the experiment with OVCAR-4 ovarian, 97.5%; with IGROV1 ovarian, 84.7%; with OVCAR-3 ovarian, 90.3%; in the experiment with HS 578T breast, 60.5%. The growth in the experiment on NCI/ADR-RES ovarian is 92.7%.
Take `CN1CCN(Cc2ccc(NC(=O)c3[nH]ncc3Nc3ncnc4c3CCC4)cc2)CC1`: the growth in the experiment with SK-MEL-2 melanoma is 13.6%; in the experiment with EKVX NSCLC it was 26%; with SN12C renal, 6.07% (active); in the experiment with UO-31 renal it was 6.53% (active); in the experiment on TK-10 renal, 2.4% (active); in the experiment with ACHN renal it was -10.8% (active). The growth in the experiment with CAKI-1 renal is 9.41% (active); in the experiment on A498 renal, -21.7% (active); with CCRF-CEM leukemia it was 11.1%; with MOLT-4 leukemia, -2.96% (active); in the experiment on SR leukemia, -18.6% (active); in the experiment with RPMI-8226 leukemia, -9.23% (active). Further, the growth was 11.9% in the experiment on OVCAR-8 ovarian; -0.195% (active) in the experiment with OVCAR-5 ovarian; 6.83% (active) in the experiment on OVCAR-4 ovarian; 19.2% with IGROV1 ovarian; -5.87% (active) in the experiment with OVCAR-3 ovarian; 16.1% in the experiment with HS 578T breast. Also, the growth with NCI/ADR-RES ovarian is 71.7%.
In the case of `Clc1nc(Cl)c2c3c(sc2n1)CCCC3`, the growth is 20% with SK-MEL-2 melanoma; 89.8% in the experiment on EKVX NSCLC; 27.5% in the experiment on SN12C renal; 65.6% in the experiment on UO-31 renal; 91% in the experiment with TK-10 renal; 45.1% with ACHN renal. The growth in the experiment on CAKI-1 renal was 64.2%; in the experiment on A498 renal, 127%; in the experiment on CCRF-CEM leukemia, 10.7%; with MOLT-4 leukemia, -27.8% (active); in the experiment with SR leukemia, -36.4% (active); in the experiment on RPMI-8226 leukemia, 1.89% (active). In addition, the growth with OVCAR-8 ovarian was 39.8%; in the experiment with OVCAR-4 ovarian it was 44.1%; with SK-OV-3 ovarian, 107%; with IGROV1 ovarian, 38.4%; in the experiment with OVCAR-3 ovarian, -35.9% (active); in the experiment with HS 578T breast, 76.2%. Also, the growth with NCI/ADR-RES ovarian was 99.7%.
With `O=C(NCc1cccc(C(F)(F)F)c1)[C@H](CCC(=O)N1CCN(C2CCCCC2)CC1)N1C(=O)[C@@H](N2C(=O)OC[C@@H]2c2ccccc2)[C@H]1/C(Cl)=C/c1ccccc1`, the growth in the experiment with SK-MEL-2 melanoma was 34.8%; in the experiment with EKVX NSCLC it was 53.8%; with SN12C renal, 37.1%; with UO-31 renal, 27.5%; in the experiment with TK-10 renal it was 40.8%; in the experiment with ACHN renal, 58.4%. Moreover, the growth was 62.4% with CAKI-1 renal; 46.9% in the experiment on A498 renal; 33.9% in the experiment with CCRF-CEM leukemia; 21.4% in the experiment with MOLT-4 leukemia; -36.3% (active) with SR leukemia; 14.1% in the experiment on RPMI-8226 leukemia. The growth in the experiment with OVCAR-8 ovarian was 64.3%; in the experiment on OVCAR-5 ovarian, 87%; in the experiment with OVCAR-4 ovarian it was 51.6%; in the experiment with SK-OV-3 ovarian, 56%; with IGROV1 ovarian, 36.8%; in the experiment with HS 578T breast it was 50%. The growth in the experiment with NCI/ADR-RES ovarian is 35.7%.
